Screens deposited in PubChem BioAssay by several laboratories.
An excerpt weighted towards active compounds, which were near 1.4% of everything screened.
BJeLR viability – BJeLR cell viability loss; BJeLR (HRASV12) viability, CellTiter-Glo ATP luminescence, 48 h; 300,000 compounds, 0.17% hits; inhibition, % (test concentration not listed); in the data active means inhibition above about 50%
Sa RN4220 lethal – S. aureus RN4220 growth inhibition. inhibition, % (no concentration beside the values). OD600, 16 h. AID 1259311. 330,000 compounds, 0.33% hits; in the data active means inhibition above about 85%
3CLpro inhibitor – SARS-CoV 3CLpro protease inhibition; recombinant SARS-CoV 3CLpro, quenched FRET peptide cleavage; inhibition, % at 6 µM; AID 1706; P0C6X7; 290,000 compounds, 0.14% hits; in the data active means inhibition above about 12%
Sa ugtP lethal – growth inhibition of S. aureus ugtP deletion strain; S. aureus RN4220 ugtP deletion, OD600 growth, 16 h; growth inhibition, % (no concentration beside the values); 330,000 compounds, 0.54% hits; in the data active means growth inhibition above about 68%
PrPC TRFRET – reduces human prion protein on the cell surface. AID 720596. inhibition, % at 13.8 µM. cell surface PrPC, TR-FRET read-out. 370,000 compounds, 0.43% hits. P04156; in the data active means inhibition above about 24%
DUSP3 inh – inhibitors of human VHR1 phosphatase (DUSP3). P51452. recombinant VHR phosphatase, pNPP absorbance. inhibition, % at 13.3 µM. 290,000 compounds, 0.52% hits; in the data active means inhibition above about 50%
Target sequence (P51452 whole entry, looked up): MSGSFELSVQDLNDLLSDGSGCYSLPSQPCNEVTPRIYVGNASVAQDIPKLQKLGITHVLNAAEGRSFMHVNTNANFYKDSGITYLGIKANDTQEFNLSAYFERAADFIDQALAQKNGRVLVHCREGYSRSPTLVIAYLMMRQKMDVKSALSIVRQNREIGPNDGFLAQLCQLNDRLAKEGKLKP
Hits are given with their value; n = inactive; x = no result shown.

SMILES	BJeLR viability	Sa RN4220 lethal	3CLpro inhibitor	Sa ugtP lethal	PrPC TRFRET	DUSP3 inh
O=c1c(Cc2ccc(Cl)cc2)c(O)ccn1Cc1cccs1	n	n	n	n	n	50.3
CCc1nonc1NC(=O)c1oc2ccccc2c1C	n	n	n	n	n	50
O=C(C1=CC(c2coc3ccccc3c2=O)CC(OCCCCO)O1)N1CCN(Cc2ccccc2)CC1 (centres undefined)	x	n	x	n	x	x
CCc1nc(N2CCN(C(=O)c3ccco3)CC2)c2oc3ccccc3c2n1	n	n	n	n	n	52
c1ccc(CN2CCN(c3ncnc4c3[nH]c3ccccc34)CC2)cc1	n	n	n	n	55.5	n
CCCCCn1c(=O)c(C(=O)Nc2ccccc2S(N)(=O)=O)c(O)c2ccccc21	n	100	n	100	n	n
CC(C)COc1ccc(C(=NO)c2ccccc2)cc1	x	n	x	86	x	x
CC(N)c1csc(Nc2ccc(C(=O)c3ccccc3)cc2)n1 (centres undefined)	x	x	x	x	n	x
CC1CN(C(C)CO)C(=O)Cc2cc(NS(=O)(=O)c3cccs3)ccc2OC1CN(C)S(=O)(=O)c1cn(C)cn1 (centres undefined)	x	n	x	n	x	x
CCc1ccc(-c2csc(-c3c[nH]c4ccccc34)n2)cc1	n	n	n	85	n	n
O=C(NC(=S)Nc1ccccc1N1CCCCC1)c1ccc(F)cc1Cl	n	n	n	91.0	n	n
O=c1c(-c2c(O)cc(O)c3c2OC(c2ccc(O)cc2)CC3)c(-c2ccc(O)cc2)oc2cc(O)cc(O)c12 (centres undefined)	x	n	x	n	x	x
CC1CN(C(C)CO)C(=O)c2cc(NC(=O)NC3CCCCC3)ccc2OC1CN(C)C(=O)NC1CCCCC1 (centres undefined)	x	n	x	n	x	x
COc1ccc(/C=C(\NC(=O)c2cccs2)C(=O)Nc2ccccc2C)cc1OC	n	n	n	n	n	n
COc1ccc(C(=O)NNC(=S)NC(=O)c2cc(-c3ccccc3)nc3ccccc23)cc1	n	n	n	n	n	n
CC(C)CCOC(=O)C[N+](C)(C)CCOC1CC2CCC1(C)C2(C)C (centres undefined)	n	n	n	101	n	n
CC(C)C1COC(c2cccc(C3=NC(C(C)C)CO3)n2)=N1 (centres undefined)	x	n	x	n	x	x
CCCCCCCCCCn1ccc(=N)cc1	n	100	n	101	n	n
O=C(NCc1ccc(Cl)cc1)c1ccc2nc[nH]c2c1	n	n	n	n	n	n
O=C(COc1ccccc1C=C1SC(=O)NC1=O)Nc1ccccc1	x	n	x	n	x	x
CC1(C(=O)N(CC(=O)NC2CCCC2)Cc2ccc(Cl)cc2)CC(=O)N=C2C=CC=CN21 (centres undefined)	n	n	n	n	n	52.0
Fc1ccc(CO/N=C/C2=C(Cl)c3ccccc3CC2)cc1	n	x	n	x	n	n
Cc1ccc(NC(=O)c2ccc3nc(N4CCOCC4)sc3c2)c(Cl)c1	n	n	n	n	n	56
C#CCOCCOCCOCCNc1nc(OC)nc(N2CCN(C(=O)C(CCC(=O)O)n3cc(C(N)CO)nn3)CC2)n1 (centres undefined)	x	n	x	n	x	x
COc1ccc(-c2nc(/C=C3\C(C)=Nc4ccccc43)c(O)o2)cc1	n	91.3	n	92.5	n	n
SMILES	BJeLR viability	Sa RN4220 lethal	3CLpro inhibitor	Sa ugtP lethal	PrPC TRFRET	DUSP3 inh
C[C@@]12CCC=CC1C(c1ccc3ccccc3c1C=Cc1ccccc1)N(Cc1ccccc1)C2=O (some centres undefined)	x	n	x	n	x	x
COc1ccc(O)c(C(=O)CC(=O)c2ccc(F)cc2)c1	n	x	n	x	n	n
Cc1nnc(SCC2=C(C(=O)O)N3C(=O)C(NC(=O)C(C)n4nc(C(F)(F)F)cc4C)C3SC2)s1 (centres undefined)	n	100	n	101	n	n
COc1ccc(N2CCN(C3CCCN(Cc4ccc(F)cc4Cl)C3)CC2)cc1 (centres undefined)	n	n	n	n	n	51
CCOC1OC(C(=O)NCc2nc3ccccc3[nH]2)=CC(C2CCCCC2)C1CCCO (centres undefined)	x	n	x	n	x	x
CC1CCCCN1CCCNC(=O)CN1C(=O)c2cccnc2Oc2ccccc21 (centres undefined)	n	n	n	n	n	56
COC(C(=O)N/N=C(\C)c1ccc(C)cc1)c1ccccc1 (centres undefined)	n	x	n	x	n	51.5
CC(C)(C)OC(=O)CNC(=O)c1[nH]cnc1C(=O)NC(Cc1ccccc1)C(=O)OC(C)(C)C (centres undefined)	x	n	x	n	x	x
COC(=O)C1=C(c2ccc(F)cc2F)CC2CCC1N2C(=O)N1CCCCC1 (centres undefined)	x	n	x	n	x	x
